Set-up in all cases: scale not given: direction of the effect not stated beside the values
Test [1] concerns the target Protein translocase subunit SecA (Escherichia coli (strain K12)) (UniProt P10408). Nature of the test: Assay to Identify E. coli SecA ATPase Inhibitors. In kind it is functional. The settings on record: 30 µM.
Test [2] has as its target T1, Ubiquitin-activating enzyme e1, putative (Leishmania donovani (strain BPK282A1)) (UniProt E9BSI1).
T1 sequence (whole entry): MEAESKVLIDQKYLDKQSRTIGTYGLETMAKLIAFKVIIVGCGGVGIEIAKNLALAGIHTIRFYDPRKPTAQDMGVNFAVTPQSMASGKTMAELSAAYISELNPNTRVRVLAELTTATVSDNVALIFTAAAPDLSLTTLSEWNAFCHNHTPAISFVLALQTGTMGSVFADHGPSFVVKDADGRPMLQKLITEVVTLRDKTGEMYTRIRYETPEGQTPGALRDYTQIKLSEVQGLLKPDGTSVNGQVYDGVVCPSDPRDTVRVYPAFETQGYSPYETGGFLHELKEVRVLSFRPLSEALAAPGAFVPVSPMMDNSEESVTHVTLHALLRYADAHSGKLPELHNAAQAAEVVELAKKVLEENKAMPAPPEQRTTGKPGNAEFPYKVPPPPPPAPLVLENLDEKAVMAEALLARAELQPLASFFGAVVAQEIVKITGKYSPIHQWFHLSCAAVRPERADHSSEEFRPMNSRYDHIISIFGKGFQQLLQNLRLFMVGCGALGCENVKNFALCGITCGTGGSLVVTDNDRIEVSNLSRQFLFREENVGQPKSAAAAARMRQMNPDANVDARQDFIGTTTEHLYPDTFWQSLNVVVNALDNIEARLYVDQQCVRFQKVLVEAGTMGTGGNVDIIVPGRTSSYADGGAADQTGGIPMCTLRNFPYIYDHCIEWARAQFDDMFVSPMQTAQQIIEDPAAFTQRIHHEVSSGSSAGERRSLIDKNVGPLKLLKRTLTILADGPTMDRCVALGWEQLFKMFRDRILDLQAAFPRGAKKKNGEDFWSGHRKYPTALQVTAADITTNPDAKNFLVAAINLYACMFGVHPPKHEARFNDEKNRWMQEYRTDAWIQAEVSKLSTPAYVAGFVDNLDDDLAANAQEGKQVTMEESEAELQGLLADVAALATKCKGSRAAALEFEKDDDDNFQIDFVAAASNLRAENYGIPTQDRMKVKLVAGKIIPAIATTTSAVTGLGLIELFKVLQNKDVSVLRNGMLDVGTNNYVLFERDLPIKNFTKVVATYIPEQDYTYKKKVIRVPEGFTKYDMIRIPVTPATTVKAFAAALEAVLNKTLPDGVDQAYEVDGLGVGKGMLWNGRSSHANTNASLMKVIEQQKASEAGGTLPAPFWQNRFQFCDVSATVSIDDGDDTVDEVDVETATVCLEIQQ
Nature of the test: Leishmania donovani Ubiquitin Activating Enzyme (LdE1). Conditions: 30 µM. It is filed as functional.

The target in test [3] is AMP-activated protein kinase, AMPK (Homo sapiens) (UniProt P54646+O43741+P54619+Q9UGJ0+Q9Y478+Q13131+Q9UGI9). As to the kind of experiment: AMP-dependent Kinase enzyme assay. An in vitro enzyme assay that detects ADP turnover that is directly proportional to AMPK activity. This uses naive AMPK that is activated during the assay with MK-8722. In kind it is functional. Conditions: 30 µM.

In test [4] the target is Sialic acid-binding Ig-like lectin 9 (Homo sapiens) (UniProt Q9Y336). As to the kind of experiment: Hs-Siglec9 ALPHAscreen SOP 20170721. The settings on record: 10 µM.
Sialic acid-binding Ig-like lectin 9 (Homo sapiens), sequence (Q9Y336 whole entry): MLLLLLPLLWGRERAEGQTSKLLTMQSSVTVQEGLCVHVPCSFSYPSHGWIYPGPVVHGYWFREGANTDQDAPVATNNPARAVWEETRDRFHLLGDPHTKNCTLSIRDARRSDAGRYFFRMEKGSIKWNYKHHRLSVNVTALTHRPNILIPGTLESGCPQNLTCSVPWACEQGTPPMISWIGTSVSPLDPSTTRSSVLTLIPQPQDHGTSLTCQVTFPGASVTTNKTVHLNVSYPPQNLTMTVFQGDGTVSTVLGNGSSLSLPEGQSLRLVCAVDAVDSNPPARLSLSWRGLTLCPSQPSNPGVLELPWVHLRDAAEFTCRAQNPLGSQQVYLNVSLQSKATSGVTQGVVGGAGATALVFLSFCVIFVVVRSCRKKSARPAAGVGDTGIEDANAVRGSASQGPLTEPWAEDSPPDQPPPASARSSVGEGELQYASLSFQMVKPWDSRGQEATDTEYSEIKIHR
Another test relates to Trypanosoma cruzi. As to the kind of experiment: Trypanosoma cruzi phosphomannomutase and mannose-1-phosphate guanylyltransferase assay. It is filed as functional. Conditions: 10 µM.
The target of test [5] is T2, Arginase-2, mitochondrial (Homo sapiens) (UniProt P78540).
T2 sequence (whole entry): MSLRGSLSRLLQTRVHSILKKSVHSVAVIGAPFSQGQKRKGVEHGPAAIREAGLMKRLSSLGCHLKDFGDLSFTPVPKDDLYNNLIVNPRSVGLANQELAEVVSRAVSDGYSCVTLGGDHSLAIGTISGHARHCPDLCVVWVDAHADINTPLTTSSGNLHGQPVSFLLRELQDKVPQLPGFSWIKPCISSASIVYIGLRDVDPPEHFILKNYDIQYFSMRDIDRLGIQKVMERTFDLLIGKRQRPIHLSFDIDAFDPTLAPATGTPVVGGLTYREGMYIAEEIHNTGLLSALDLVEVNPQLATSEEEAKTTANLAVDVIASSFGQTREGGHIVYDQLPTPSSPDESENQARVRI
Nature of the test: in vitro enzyme assay to detect the production of urea directly proportional to the activity of Arginase II. Further: in the data most compounds retested in dose-response had high values. In kind it is functional. The settings on record: 33.3 µM.

Test [6] addresses T3, Proteasome subunit beta (Trypanosoma cruzi) (UniProt O96673).
T3 sequence (whole entry): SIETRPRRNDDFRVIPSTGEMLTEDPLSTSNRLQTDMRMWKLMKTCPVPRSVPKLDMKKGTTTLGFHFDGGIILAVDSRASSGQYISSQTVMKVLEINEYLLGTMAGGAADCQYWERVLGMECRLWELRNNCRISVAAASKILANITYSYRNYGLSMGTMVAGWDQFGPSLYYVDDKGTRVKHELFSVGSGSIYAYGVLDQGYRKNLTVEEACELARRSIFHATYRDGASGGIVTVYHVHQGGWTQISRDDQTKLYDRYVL
As to the kind of experiment: Trypanosoma cruzi proteasome chymotrypsin-like activity (TcProtChymo) assay. Further: in the data most compounds retested in dose-response had high values. It is filed as functional. Conditions: 9.37 µM.

For a further test, the species on record is Homo sapiens. As to the kind of experiment: To identify inhibition of the IFN signalling (Jak-Stat) pathway via expression of an eGFP reporter gene under the control of an IFN-stimulated response element (ISRE) containing MxA promoter. In kind it is functional. Conditions: 30 µM.
Test [7] addresses T4, Tyrosyl-tRNA synthetase, putative (Trypanosoma cruzi (strain CL Brener)) (UniProt Q4DSP6).
T4 sequence (whole entry): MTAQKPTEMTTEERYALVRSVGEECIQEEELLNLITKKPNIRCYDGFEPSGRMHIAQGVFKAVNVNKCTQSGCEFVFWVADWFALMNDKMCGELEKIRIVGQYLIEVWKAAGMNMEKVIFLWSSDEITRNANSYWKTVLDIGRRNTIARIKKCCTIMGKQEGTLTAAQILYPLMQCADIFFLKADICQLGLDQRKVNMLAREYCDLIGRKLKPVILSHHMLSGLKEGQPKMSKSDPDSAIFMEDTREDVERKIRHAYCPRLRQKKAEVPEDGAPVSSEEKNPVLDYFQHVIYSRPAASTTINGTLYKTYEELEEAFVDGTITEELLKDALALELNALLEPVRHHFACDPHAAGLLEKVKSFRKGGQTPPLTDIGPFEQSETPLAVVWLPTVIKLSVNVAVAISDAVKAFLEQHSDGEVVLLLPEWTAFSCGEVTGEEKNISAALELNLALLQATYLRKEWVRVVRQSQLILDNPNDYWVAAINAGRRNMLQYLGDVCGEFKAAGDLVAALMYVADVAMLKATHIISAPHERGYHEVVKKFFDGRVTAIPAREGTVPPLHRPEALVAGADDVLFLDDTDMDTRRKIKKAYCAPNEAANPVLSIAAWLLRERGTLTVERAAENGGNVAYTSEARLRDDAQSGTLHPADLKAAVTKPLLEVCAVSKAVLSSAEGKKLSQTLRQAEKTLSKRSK
As to the kind of experiment: Trypanosoma cruzi tyrosyl tRNA synthetase (TcYRS) _High Tyrosine SOP. Further: in the data most compounds retested in dose-response had high values. In kind it is functional. The settings on record: 30 µM.

The target of test [8] is T4, Tyrosyl-tRNA synthetase, putative (Trypanosoma cruzi (strain CL Brener)). Nature of the test: Trypanosoma cruzi tyrosyl tRNA synthetase (TcYRS) SOP. It is filed as functional. Conditions: 30 µM.
Test [9] concerns the target Chromo domain-containing protein 1 (Saccharomyces cerevisiae (strain ATCC 204508 / S288c) (Baker's yeast)) (UniProt P32657). Nature of the test: ScCHD-1 Enzyme Inhibition Assay. Further: in the data most compounds retested in dose-response had high values. In kind it is functional. The settings on record: 30 µM.

For some of these results: Results with a measured potency or affinity are listed apart.

Chromo domain-containing protein 1 (Saccharomyces cerevisiae (strain ATCC 204508 / S288c) (Baker's yeast)), sequence (P32657 whole entry, the tested form may be a part): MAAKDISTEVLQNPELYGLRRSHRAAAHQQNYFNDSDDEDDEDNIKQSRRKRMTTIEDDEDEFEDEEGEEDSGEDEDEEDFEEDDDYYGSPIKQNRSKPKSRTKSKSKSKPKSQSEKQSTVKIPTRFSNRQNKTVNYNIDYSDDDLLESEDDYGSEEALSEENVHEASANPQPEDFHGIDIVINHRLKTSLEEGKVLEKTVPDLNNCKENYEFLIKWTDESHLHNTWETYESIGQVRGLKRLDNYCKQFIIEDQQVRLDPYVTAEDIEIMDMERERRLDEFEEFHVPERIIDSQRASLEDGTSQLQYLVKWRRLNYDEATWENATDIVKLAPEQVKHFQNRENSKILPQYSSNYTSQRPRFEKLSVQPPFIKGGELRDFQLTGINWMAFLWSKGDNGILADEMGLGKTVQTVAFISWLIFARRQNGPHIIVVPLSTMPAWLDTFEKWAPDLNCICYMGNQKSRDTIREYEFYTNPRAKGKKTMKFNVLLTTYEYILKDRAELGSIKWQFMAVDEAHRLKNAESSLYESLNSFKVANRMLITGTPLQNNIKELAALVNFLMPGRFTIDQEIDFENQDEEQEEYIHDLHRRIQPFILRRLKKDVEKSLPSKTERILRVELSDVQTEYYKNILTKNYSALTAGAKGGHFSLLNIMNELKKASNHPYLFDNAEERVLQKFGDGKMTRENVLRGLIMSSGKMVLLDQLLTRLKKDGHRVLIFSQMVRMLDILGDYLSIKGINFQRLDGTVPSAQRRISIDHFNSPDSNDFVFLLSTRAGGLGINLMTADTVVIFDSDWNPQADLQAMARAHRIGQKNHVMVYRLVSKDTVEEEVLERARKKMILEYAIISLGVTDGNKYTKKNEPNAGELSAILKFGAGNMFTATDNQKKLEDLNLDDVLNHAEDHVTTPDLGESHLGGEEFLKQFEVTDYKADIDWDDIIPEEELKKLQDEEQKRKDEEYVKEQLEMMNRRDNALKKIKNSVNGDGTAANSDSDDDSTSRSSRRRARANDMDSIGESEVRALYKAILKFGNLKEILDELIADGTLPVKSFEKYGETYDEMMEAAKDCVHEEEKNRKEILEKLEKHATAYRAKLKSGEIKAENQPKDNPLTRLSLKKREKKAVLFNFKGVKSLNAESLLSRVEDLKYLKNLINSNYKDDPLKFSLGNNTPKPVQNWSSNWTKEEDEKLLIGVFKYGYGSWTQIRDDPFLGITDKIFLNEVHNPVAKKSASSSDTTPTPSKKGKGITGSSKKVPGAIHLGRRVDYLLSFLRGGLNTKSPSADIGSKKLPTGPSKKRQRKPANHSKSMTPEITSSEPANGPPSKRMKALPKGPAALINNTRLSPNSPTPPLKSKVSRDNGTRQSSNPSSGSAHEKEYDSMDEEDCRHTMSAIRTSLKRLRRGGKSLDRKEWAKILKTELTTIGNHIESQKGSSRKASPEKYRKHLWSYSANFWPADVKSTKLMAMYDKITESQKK
Protein translocase subunit SecA (Escherichia coli (strain K12)), sequence (P10408 whole entry): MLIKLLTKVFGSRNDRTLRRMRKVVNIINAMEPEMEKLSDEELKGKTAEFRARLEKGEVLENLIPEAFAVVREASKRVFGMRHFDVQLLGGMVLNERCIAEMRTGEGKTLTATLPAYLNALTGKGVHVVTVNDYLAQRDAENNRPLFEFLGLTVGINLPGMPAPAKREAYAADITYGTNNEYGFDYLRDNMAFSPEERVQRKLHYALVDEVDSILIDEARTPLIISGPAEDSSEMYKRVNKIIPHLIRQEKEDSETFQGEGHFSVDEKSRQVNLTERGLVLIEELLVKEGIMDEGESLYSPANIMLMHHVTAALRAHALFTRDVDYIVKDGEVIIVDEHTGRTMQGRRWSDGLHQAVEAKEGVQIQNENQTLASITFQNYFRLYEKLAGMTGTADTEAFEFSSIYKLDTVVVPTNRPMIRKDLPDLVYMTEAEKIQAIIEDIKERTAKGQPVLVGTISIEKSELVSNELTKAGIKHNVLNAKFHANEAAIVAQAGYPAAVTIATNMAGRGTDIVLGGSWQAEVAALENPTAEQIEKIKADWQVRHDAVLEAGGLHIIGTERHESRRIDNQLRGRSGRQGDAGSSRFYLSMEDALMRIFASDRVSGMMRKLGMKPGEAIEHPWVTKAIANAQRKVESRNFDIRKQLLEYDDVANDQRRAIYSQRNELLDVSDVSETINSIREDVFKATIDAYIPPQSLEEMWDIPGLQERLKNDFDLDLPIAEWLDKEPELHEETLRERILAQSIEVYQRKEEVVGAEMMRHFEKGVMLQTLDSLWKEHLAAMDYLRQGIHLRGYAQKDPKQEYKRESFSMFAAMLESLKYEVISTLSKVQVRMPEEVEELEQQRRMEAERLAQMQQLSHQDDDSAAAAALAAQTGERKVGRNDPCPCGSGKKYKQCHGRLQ

On to `CC(=O)Nc1ncc(S(=O)(=O)Nc2ccc(F)cc2)s1`, for which the Percent Effect is -4.49% in [1]; 17.3% in test [2]; -9.36% in [3]; -7.58% in [4]; 2.36% in the test with Trypanosoma cruzi; -0.88% in test [5]. The Percent Effect in test [6] is 12.2%; in the test filed under Homo sapiens it was 20.4%; in test [7], 3.17%; in test [8], 10.3%; in [9] it was -10.6%.
For the molecule `Cc1noc(C2CCN(C(=O)c3c(C)noc3C)CC2)n1`, the Percent Effect is -3.97% in [1]; 10.8% in [2]; -5.85% in test [3]; 7.55% in [4]; 1.47% in the test on Trypanosoma cruzi; 0.248% in test [5]. Moreover, the Percent Effect is 11.9% in test [6]; -25.3% in the test filed under Homo sapiens; 6.45% in [7]; 13.6% in test [8]; -4.31% in test [9].
For `O=C(c1cc(COc2ccc3c(c2)OCO3)[nH]n1)N1CC=CC1CO` (stereo unspecified), the Percent Effect in test [1] was -3.88%; in [2], -2.74%; in test [3] it was 9.97%; in [4] it was 22.3%; in the test on Trypanosoma cruzi, -5.36%; in test [5] it was 0.399%. Moreover, the Percent Effect in test [6] is 15.3%; in the test filed under Homo sapiens, 9.04%; in test [7], 3.12%; in test [8] it was -8.64%; in test [9] it was 0.567%.
Consider `CS(=O)(=O)NC1CCc2c(ccc(=O)n2CC2CC2)C1` (stereo unspecified), for which the Percent Effect was -2.67% in [1]; 10.7% in test [2]; 7.1% in test [3]; 2.38% in test [4]; -3.54% with Trypanosoma cruzi; 2.56% in [5]. Besides, the Percent Effect was 10.7% in test [6]; -2.08% in the test listed under Homo sapiens; 6.38% in [7]; 14.1% in test [8]; 0.517% in [9].
For the molecule `COc1cccc(COCC(=O)N2CCCC(c3nncn3C)C2)c1` (stereo unspecified), the Percent Effect in [1] is -4.98%; in test [2], 13.5%; in test [3], -6.54%; in [4] it was 18.4%; in the test on Trypanosoma cruzi it was 3.11%; in test [5], -6.81%. The Percent Effect in test [6] was 0.721%; in the test filed under Homo sapiens, 13.5%; in test [7], 4.43%; in test [8], 16.1%; in [9] it was -11.8%.
Consider `N#Cc1cccc(CS(=O)(=O)NCCC(O)c2ccccc2)c1` (stereo unspecified), for which the Percent Effect in [1] was 13%; in test [2], 5.33%; in test [3], -6.17%; in test [4], 7.18%; in the test on Trypanosoma cruzi, 4.77%; in [5], 15.1%. Further, the Percent Effect in test [6] was 16.2%; in the test listed under Homo sapiens it was 3.01%; in [7], 4.92%; in [8], 16.1%; in test [9] it was -6.38%.
For `CC(C)c1ncncc1C(=O)N1CCN(Cc2cscn2)CC1`, the Percent Effect in [1] was -12.5%; in test [2] it was 13.5%; in test [3], -16%; in test [4] it was 21.4%; in the test on Trypanosoma cruzi, 10.7%; in [5] it was 2.03%. Besides, the Percent Effect in [6] is 5.03%; in the test filed under Homo sapiens, 5.44%; in test [7], 6.93%; in test [8], 23.2%; in test [9], -8.1%.
With `CN(C)c1cc(CNC(=O)c2cn(-c3ccc(F)cc3)nn2)ccn1`, the Percent Effect was -5.01% in test [1]; 10.4% in test [2]; 1.52% in test [3]; 2.16% in test [4]; 0.686% in the test on Trypanosoma cruzi; 3.58% in [5]. In addition, the Percent Effect in [6] was 14.2%; in the test listed under Homo sapiens, 11.3%; in test [7], 7.62%; in [8], 21.2%; in [9], -6.24%.
In the case of `Cc1cc(CN(C)C(=O)c2cc3c([nH]c2=O)CCCC3=O)no1`, the Percent Effect in test [1] is -5.46%; in [2], 5.41%; in test [3], -1.63%; in [4], -1.13%; in the test on Trypanosoma cruzi it was -7.52%; in test [5] it was 5.73%. The Percent Effect is -5.57% in [6]; 18% in the test listed under Homo sapiens; 0.99% in test [7]; 6.1% in test [8]; -0.0983% in [9].
Consider `Cc1ccc(CN2CC(C(=O)N3CCCC3)C3(CCOCC3)C2)s1` (stereo unspecified), for which the Percent Effect was 0.462% in [1]; 0% in [2]; 0.717% in [3]; 0.63% in test [4]; -5.41% in the test with Trypanosoma cruzi; -54.3% in [5]. The Percent Effect in [6] is 2.05%; in the test filed under Homo sapiens it was 5.33%; in test [7], 2.08%; in test [8], 0%; in test [9], -4.71%.
For `CC(C)c1nc(C2CCCN2C(=O)c2nccnc2N)no1` (stereo unspecified), the Percent Effect was -6.3% in [1]; 16.2% in [2]; -11% in [3]; 23.1% in test [4]; 4.18% with Trypanosoma cruzi; -4.99% in test [5]. The Percent Effect in test [6] is 6.1%; in the test filed under Homo sapiens it was 12.1%; in [7], 6.93%; in test [8], 23.2%; in test [9], -5.79%.

(Values after ChEMBL document CHEMBL3988442, “University of Dundee, Small-Polar-MMV Screening Library” (2021).)
